Source: ChEMBL document CHEMBL1157539, “Thousands of chemical starting points for antimalarial lead identification” (Nature, 2010)

The compounds below were run on Plasmodium falciparum (assay: GSK_TCMDC: Inhibition of Plasmodium falciparum 3D7 in whole red blood cells, using parasite LDH activity as an index of growth. Test compounds present at 2uM).
Type: functional
`CCN1CCN(CCCNc2c3ccc(Cl)cc3nc3ccc(OC)cc23)CC1.Cl` was tested, and the Inhibition was 97%. `Nc1nccc2ccc(OC3CCCCC3)cc12.O=CO` was tested, and the Inhibition was 98%. In the case of `c1ccc(Oc2ccc(Nc3ccnc4cc(-c5ccc(CN6CCOCC6)o5)ccc34)cc2)nc1`, the Inhibition is reported as 92%. Compound `CC(C)NCc1cccc(-c2cccc(NC(=O)c3cccc(C#N)c3)c2)c1.O=C(O)C(F)(F)F` has an Inhibition of 99%.

The compounds below were run on Plasmodium falciparum (assay: GSK_TCMDC: Inhibition of Plasmodium falciparum Dd2 in whole red blood cells, using parasite LDH activity as an index of growth. Test compounds present at 2uM).
Type: functional
For `CCCCCCN1CCN(Cc2cccc(NC(=O)c3ccc(Cl)c(Cl)c3)c2)CC1.O=C(O)C(F)(F)F`, the Inhibition was 51%. For `CC(C)NCc1ccc(-c2ccc(-c3nc4cc(C(F)(F)F)ccc4[nH]3)s2)cc1.O=C(O)C(F)(F)F`, the Inhibition was 94%. Compound `CN(C)CC(O)C(c1ccccc1)c1cccc(Br)c1.Cl` (centres undefined) has an Inhibition of 9%. In the case of `CCCCCn1c(Sc2ccc(C#N)c([N+](=O)[O-])c2)nnc1-c1ccc(Cl)cc1`, the Inhibition is reported as 29%. `COc1ccc2nccc([C@@H](O)CN3CCC(NCc4ccc(OC)c(NC(C)=O)c4)CC3)c2c1` showed an Inhibition of 0%. With `Nc1nc(O)c2cc(CN(C=O)c3ccc(C(=O)N[C@@H](CCC(=O)O)C(=O)O)cc3)ccc2n1` the Inhibition was 94%. `CC(C)(C)OC(=O)NCc1ccc(Nc2nnc(-c3cccc(C(=O)NCCC(c4ccccc4)c4ccccc4)c3)o2)cc1` gave an Inhibition of 89%. `N#Cc1cccc(NC(=O)c2cccc(S(=O)(=O)NC3CCN(CC4CCCCC4)C3)c2)c1.O=C(O)C(F)(F)F` (centres undefined) was tested, and the Inhibition was 27%. For `CS(=O)(=O)O.NC1=NC(CCc2ccccc2)N(c2ccccc2)C(N)=N1` (centres undefined), the Inhibition was 15%. For `O=C(NCCCCN1CCN(c2cccc3ccccc23)CC1)c1ccc(NC(=O)c2ccc(Cl)cc2)cc1`, the Inhibition was 64%. With `Cc1cc(C)c(NC(=O)N[C@H]2CCN(CCCCCNC(=O)/C=C/c3ccc(Cl)c(Cl)c3)C2)c(C)c1` the Inhibition was 3%. `CC(C)(C)C1CCC(CC2=C(C(=O)O)c3ccccc3C2=O)CC1` (centres undefined) was tested, and the Inhibition was 56%. `FC(F)(F)c1ccc2[nH]ccc(=NN=Cc3cccnc3)c2c1` showed an Inhibition of 40%. `FC(F)(F)c1ccc2[nH]ccc(=NN=Cc3ccccc3Cl)c2c1` showed an Inhibition of 83%. `COc1ccc2nccc(N3CCC(SCCNCc4ccc5c(n4)NC(=O)CS5)C3)c2n1.Cl` (centres undefined) was tested, and the Inhibition was 100%. `Cc1ccc(NC(=O)c2ccc(N3CCN(c4ccncc4)CC3)cc2)cc1F.O=C(O)C(F)(F)F` was tested, and the Inhibition was 79%. `COc1ccc(COc2cc(NCCCN)nc3ccccc23)cc1` gave an Inhibition of 5%. Work on `CC(C)N1CCN(c2ccc(OCCCCN3CCN(c4cccc(Cl)c4Cl)CC3)cc2Cl)CC1.Cl` yielded an Inhibition of 34%. `NC(=O)c1ccccc1Nc1nc(Nc2ccc(N3CCOCC3)cc2)ncc1[N+](=O)[O-].O=C(O)C(F)(F)F` was tested, and the Inhibition was 96%. In the case of `N#Cc1ccc2[nH]cc(CN3CCC4(CC3)CN(CCNCc3ccccc3)C(=O)CO4)c2c1.O=C(O)C(F)(F)F`, the Inhibition is reported as 0%. `CC(C)Cc1c(O)nc(SCCN2CCOCC2)[nH]c1=O.Cl` showed an Inhibition of 0%. Work on `CN(Cc1ccccc1)C1CCCN(c2cc(NC(=O)c3cccs3)ccn2)C1.O=C(O)C(F)(F)F` (centres undefined) yielded an Inhibition of 90%. In the case of `CCC(C)OC(=O)C1=C(C)NC2=C(C(=O)CC(c3ccc(OC)c(OC)c3)C2)C1c1ccc(O)cc1` (centres undefined), the Inhibition is reported as 97%. In the case of `O=C(N[C@H]1CCN(CCc2ccc(O[C@H]3CCNC3)c(Br)c2)C1)c1ccc(Cl)c(Cl)c1.O=C(O)C(F)(F)F`, the Inhibition is reported as 0%. With `CCNC(=O)N1CCc2ccc(Oc3nc(NCc4ccccc4OC)ncc3C)cc2CC1.O=C(O)C(F)(F)F` the Inhibition was 76%. Compound `Cn1cc(-c2ccnc3[nH]c(-c4cccc(CNC5CCC(O)CC5)c4)cc23)cn1.O=C(O)C(F)(F)F` (centres undefined) has an Inhibition of 82%. Work on `O=C(Nc1ccc2c(c1)OCO2)c1cc(-c2cccnc2)nc2ccc(Cl)cc12` yielded an Inhibition of 41%. In the case of `Br.CC(C)c1ccc(OCCCON2C(=N)N=C(N)NC2(C)C)cc1`, the Inhibition is reported as 97%. In the case of `Cl.Nc1c2c(nc3ccc(NC(=O)CCCCCc4ccccc4)cc13)CCCC2`, the Inhibition is reported as 36%. With `O=C(O)C(F)(F)F.O=S(=O)(NC1CCCCN(Cc2ccccc2O)C1)c1ccc(C(F)(F)F)cc1` (centres undefined) the Inhibition was 39%. For `Cl.N=C(N)NN=Cc1c2ccccc2c(Cl)c2ccc(Cl)cc12`, the Inhibition was 89%. For `O=C(COc1ccccc1)N(Cc1ccc(-c2ccc(CNC3Cc4ccccc4C3)cc2)cc1)C1CCNCC1.O=C(O)C(F)(F)F`, the Inhibition was 8%. `O=C(Nc1cccc(CN2CCCN(Cc3cccc(O)c3)CC2)c1)c1ccc(Cl)c(Cl)c1.O=C(O)C(F)(F)F` gave an Inhibition of 79%. `COc1ccccc1CN1CCC(NC(=O)c2ccc(-c3cccc(C(F)(F)F)c3)s2)CC1.O=C(O)C(F)(F)F` showed an Inhibition of 12%. For `Cl.c1cc(COc2ccc(C3=NCCN3)cc2)nc(COc2ccc(C3=NCCN3)cc2)c1`, the Inhibition was 98%. Work on `COc1ccc(Oc2ccc(-c3c(C)[nH]c(C)c(Cl)c3=O)cc2)cc1` yielded an Inhibition of 97%. `CCN1CCN(CCCNc2c3ccc(Cl)cc3nc3ccc(OC)cc23)CC1.Cl` showed an Inhibition of 100%. `Nc1nccc2ccc(OC3CCCCC3)cc12.O=CO` gave an Inhibition of 41%. For `c1ccc(Oc2ccc(Nc3ccnc4cc(-c5ccc(CN6CCOCC6)o5)ccc34)cc2)nc1`, the Inhibition was 73%. For `CC(C)NCc1cccc(-c2cccc(NC(=O)c3cccc(C#N)c3)c2)c1.O=C(O)C(F)(F)F`, the Inhibition was 22%.
